Source: PubChem BioAssay (EPA / NIEHS)
“And” between values parts separate entries of the source, which are not always exact repeats. Identical values can stand only once. Results filed as inconclusive are left out. Some compounds were tested as several samples or in several runs, with calls that do not always agree. The source made the active and inactive calls. How the source made its calls, unless noted: active means hit-call score of the fitted dose curve at least 0.9, where 1 is the maximum; inactive means score below 0.9.

Assays:
[1] = CCTE_Shafer_MEA_acute_spike_number: CCTE's Neural Acute Assay for Total Number of Spikes, Shafer Lab (AID 2284008);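 on AC50: curve fitted for decrease in spike count so AC50 reflects inhibitors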
Outline: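 Rat cortical cultures, DIV 13/15, 37 C. 40 min baseline rec, cpd 0.03-40 uM, 40 min post-dose rec. Band-pass 300-5000 Hz, spike threshold 8x rms; % change in spike count per well, DMSO neg ctrl, loss-of-signal fit.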

[2] = CCTE_Shafer_MEA_acute_firing_rate_mean: CCTE's Neural Acute Assay for Mean Firing Rate, Shafer Lab (AID 2284009);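 further: analyzed for loss of signal so actives lower firing rate relative to DMSO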
Outline: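 Read-out: well-mean spike rate (spikes/recording length/electrodes), % change from 40 min pre-dose baseline to 40 min with compound. Rat cortical cultures, DIV 13 or 15, 37 C; 0.03-40 uM; DMSO as negative control.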

[3] = CCTE_Harrill_HTTr_Viability_MCF7: CCTE's 6-hour Cell Viability Assessment for the High-Throughput Transcriptomics (HTTr) Platform, in MCF-7 cells cultured in DMEM + 10% fetal bovine serum, Harrill Lab (AID 2284010)
Outline: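 Cells were dosed with chemicals in an eight-point dilution series, imaged 6 hours later for propidium iodide uptake, and the endpoint was analyzed by bidirectional fitting against DMSO as negative control.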

[4] = CCTE_Harrill_HTTr_Apoptosis_MCF7: CCTE's 6-hour Apoptosis Assessment for the High-Throughput Transcriptomics (HTTr) Platform, in MCF-7 cells cultured in DMEM + 10% fetal bovine serum, Harrill Lab (AID 2284011)
Outline: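 Read-out: CellEvent Caspase 3/7 Green signal by high content imaging, gain-of-signal indicating apoptosis. MCF-7 cells, DMEM + 10% FBS, eight-point dilution series, 6 h exposure. Curves fitted bidirectionally relative to DMSO negative control.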

[5] = CCTE_Harrill_HTTr_CellCount_MCF7: CCTE's Cell Proliferation Assessment for the High-Throughput Transcriptomics (HTTr) Platform, Harrill Lab (AID 2284012; active means hit-call score of the fitted dose curve at least 0.9, where 1 is the maximum;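 further: count of Hoechst-stained nuclei per well by high-content imaging in MCF-7 cells; cells exposed to compound for six hours; intended direction is loss of nuclei count meaning fewer cells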)
Outline: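 Chemicals in eight-point dilution series are added to MCF-7 cells for six hours, nuclei are stained with Hoechst and imaged, and per-well nuclei counts are fitted in both directions relative to DMSO controls.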

[6] = CCTE_Shafer_MEA_acute_burst_number: CCTE's Neural Acute Assay for Single-Electrode Bursts, Shafer Lab (AID 2284013)
Outline: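 Rat cortical cultures, DIV 13/15; 40 min baseline, then 40 min with compound 0.03-40 uM, 37 C. Spikes: 300-5000 Hz band-pass, threshold 8x rms noise. Readout = % change in single-electrode bursts vs baseline, loss-of-signal fit.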

[7] = CCTE_Shafer_MEA_acute_burst_duration_mean: CCTE's Neural Acute Assay for Mean Burst Duration, Shafer Lab (AID 2284014);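 further: hits are decreases in mean burst duration relative to DMSO controls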
Outline: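 Primary rat cortical neurons on 16-electrode MEA wells, treated on DIV 13 or 15 with compound (0.03-40 uM; ≥3 wells each). 40-min baseline and 40-min exposure recordings at 37 C; percent change in mean burst duration per well versus DMSO.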

[8] = CCTE_Shafer_MEA_acute_per_burst_spike_number_mean: CCTE's Neural Acute Assay for Average Number of Spikes Per Burst, Shafer Lab (AID 2284015);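 further: hits are decreases in mean spikes per burst versus baseline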
Outline: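 Primary rat cortical neurons on 48-well MEA plates, treated on DIV 13 or 15 at 0.03-40 uM. Spontaneous activity recorded 40 min before and 40 min after compound at 37 C; percent change in mean spikes per single-electrode burst per well, fitted in the loss direction versus DMSO.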

[9] = CCTE_Shafer_MEA_acute_interburst_interval_mean: CCTE's Neural Acute Assay for Mean Interburst Interval, Shafer Lab (AID 2284016);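 further: percent change of mean interburst interval versus each well's own pre-dose baseline; curves fitted for decrease in interburst interval relative to DMSO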
Outline: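 Primary rat cortical neurons on 16-electrode MEA wells were recorded 40 min at baseline on DIV 13 or 15, then 40 min after compound (0.03-40 uM), at 37 C. Value is percent change in mean interburst interval per well, DMSO as negative control.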

[10] = CCTE_Shafer_MEA_acute_burst_percentage_std: CCTE's Neural Acute Assay for Standard Deviation of Burst Percentage, Shafer Lab (AID 2284018);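 further: fitted in the negative direction so actives lower burst percentage SD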
Outline: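 Primary rat cortical neurons on 16-electrode MEA wells were recorded 40 min at baseline (DIV 13 or 15), then 40 min after compound (0.03-40 uM), at 37 C. Well value is SD across electrodes of spikes-in-bursts/total spikes; endpoint is percent change, DMSO-referenced.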

[11] = CCTE_Shafer_MEA_acute_per_network_burst_spike_number_std: CCTE's Neural Acute Assay for Standard Deviation of Number of Spikes in a Network Burst, Shafer Lab (AID 2284020);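 further: fitted for decrease in spike-number SD versus DMSO so actives lower it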
Outline: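 Primary rat cortical neurons on 48-well MEAs (16 electrodes/well) recorded at DIV 13 or 15: 40-min baseline, then 40 min with compound (0.03-40 uM), 37 C. Value is percent change in SD of spikes per network burst, relative to DMSO.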

[12] = CCTE_Shafer_MEA_acute_per_network_burst_electrodes_number_mean: CCTE's Neural Acute Assay for Mean Number of Electrodes in a Network Burst, Shafer Lab (AID 2284021);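 further: curves fitted for decreases only so hits reduce electrodes per burst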
Outline: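 Readout: % change in mean electrodes active per network burst, post- vs pre-treatment, each well. Spikes detected at 8x rms noise after 300-5000 Hz band-pass; rat cortical cultures, DIV 13/15, compounds 0.03-40 uM, DMSO baseline.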

[13] = CCTE_Shafer_MEA_acute_network_burst_percentage: CCTE's Neural Acute Assay for Percentage of Network Bursts, Shafer Lab (AID 2284022);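 further: curves fitted for loss so actives lower network burst percentage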
Outline: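 Rat cortical cultures, DIV 13/15; 20 min equilibration, 40 min baseline, compound 0.03-40 uM, 40 min recording, 37 C. Spikes: 300-5000 Hz band-pass, threshold 8x rms noise. Readout: % change in network-burst spike fraction; loss direction vs DMSO.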

[14] = CCTE_Shafer_MEA_acute_cross_correlation_area: CCTE's Neural Acute Assay for Area of Cross Correlation, Shafer Lab (AID 2284024);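 further: area under pooled inter-electrode spike cross-correlation near zero lag as percent change from own baseline; curves fitted for loss of cross-correlation area so actives lower synchrony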
Outline: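 Rat cortical cultures, DIV 13/15, MEA; spikes detected at 8x rms noise (300-5000 Hz band-pass). Compound 0.03-40 uM, ≥3 wells each. Readout: % change in pooled inter-electrode cross-correlation area vs own baseline; DMSO negative control.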

[15] = CCTE_Shafer_MEA_acute_cross_correlation_HWHM: CCTE's Neural Acute Assay for Cross Correlation at Half Width at Half Maximum, Shafer Lab (AID 2284026);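 further: percent change per well from pre-dose baseline in spike cross-correlogram half width; hits are a decrease in cross-correlogram half width relative to DMSO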
Outline: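 Read-out: half width at half maximum of action-potential cross-correlogram, percent change versus pre-treatment baseline, fitted in loss direction against DMSO. Rat cortical cultures, DIV 13 or 15, dosed 0.03-40 uM, 40-min recordings at 37 C.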

[16] = CCTE_Shafer_MEA_acute_synchrony_index: CCTE's Neural Acute Assay for Synchrony, Shafer Lab (AID 2284027);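 further: fitted for loss of signal so actives lower synchrony relative to DMSO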
Outline: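 Readout is percent change in the unitless network synchrony index (0 low, 1 high) between a 40-min baseline and a 40-min recording in compound. Cultures were primary rat cortical neurons on MEAs, treated at 0.03-40 uM on DIV 13 or 15.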

[17] = biological target: Estrogen receptor (Homo sapiens) (UniProt P03372); test: CCTE_Deisenroth_AIME_384WELL_LUC_Active: CCTE's 384-well Estrogen Receptor Transactivation Assay with AIME metabolic competence (ERTA luciferase; metabolism positive), Deisenroth Lab (AID 2284030; active means hit-call score of the fitted dose curve at least 0.9, where 1 is the maximum)
Outline: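 Readout: bioluminescent luciferase induction in VM7Luc4E2 cells 24 hour after receiving medium from a 2 h rat hepatic S9 (induced, alginate microsphere) metabolism step. Concentrations 0.002 - 200 uM; activity scaled to 17beta-estradiol positive control.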

[18] = CCTE_Deisenroth_AIME_384WELL_CTox_Active: Cytotoxicity Assessment (CTOX) in CCTE's 384-well Estrogen Receptor Transactivation Assay with AIME metabolic competence (metabolism positive), Deisenroth Lab (AID 2284037; active means hit-call score of the fitted dose curve at least 0.9, where 1 is the maximum;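 further: chemicals first conditioned 2 h by alginate-bound induced rat liver S9 before cells; activity means signal loss indicating cell death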)
Outline: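 VM7Luc4E2 breast cells received medium pre-incubated 2 h with chemical over alginate microspheres holding induced male Sprague Dawley rat liver S9; viability read 24 h later by protease-substrate fluorescence. Loss of signal, bidirectional fit, 0.002–200 uM.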

[19] = biological target: Estrogen receptor (Homo sapiens) (UniProt P03372); test: CCTE_Deisenroth_AIME_384WELL_LUC_Inactive: CCTE's 384-well Estrogen Receptor Transactivation Assay without AIME metabolic competence (ERTA luciferase; metabolism negative), Deisenroth Lab (AID 2284038; active means hit-call score of the fitted dose curve at least 0.9, where 1 is the maximum;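 further: hits raise estrogen receptor luciferase signal so potencies reflect agonists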)
Outline: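 Metabolism-negative mode: chemicals (10-point, 0.002–200 uM) held 2 h with alginate-water microspheres, then conditioned medium applied to VM7Luc4E2 cells for 24 h. Luciferase induction referenced to 17beta-estradiol.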

[20] = CCTE_Shafer_MEA_dev_firing_rate_mean: CCTE's Neural Network Formation Assay for Mean Firing Rate, Shafer Lab (AID 2284031);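 further: AUC of well mean spike rate recorded on DIV 5 7 9 and 12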;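 on AC50: curve fitted for loss of firing so AC50 reflects decreased mean firing rate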
Outline: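 Rat primary cortical neurons were seeded on multielectrode arrays and treated from plating through day 12, with redosing at each feed. Spontaneous spiking was recorded four times; mean firing rate AUC was fitted downward against DMSO.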

Measured: AC50

Chain of Estrogen receptor (Homo sapiens) (P03372 whole entry, looked up): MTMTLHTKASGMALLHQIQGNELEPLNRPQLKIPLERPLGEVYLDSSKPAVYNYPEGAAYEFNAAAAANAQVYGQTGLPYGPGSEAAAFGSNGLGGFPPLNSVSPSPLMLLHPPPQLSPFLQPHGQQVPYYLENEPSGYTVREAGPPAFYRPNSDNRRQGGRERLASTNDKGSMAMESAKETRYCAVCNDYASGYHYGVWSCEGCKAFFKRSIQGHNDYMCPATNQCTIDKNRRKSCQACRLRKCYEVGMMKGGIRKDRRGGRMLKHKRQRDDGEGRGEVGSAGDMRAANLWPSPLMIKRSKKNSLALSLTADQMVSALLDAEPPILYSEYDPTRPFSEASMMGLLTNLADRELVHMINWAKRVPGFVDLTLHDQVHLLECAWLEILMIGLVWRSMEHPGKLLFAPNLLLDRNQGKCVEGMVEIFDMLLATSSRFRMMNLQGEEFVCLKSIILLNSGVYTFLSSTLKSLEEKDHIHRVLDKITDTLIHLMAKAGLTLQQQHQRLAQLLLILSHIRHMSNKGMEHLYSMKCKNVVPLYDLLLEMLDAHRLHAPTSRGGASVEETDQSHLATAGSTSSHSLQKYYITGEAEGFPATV

O=C1c2ccccc2C(=O)N1SC(Cl)(Cl)Cl
active: [13] 28.8 µM
not listed: [17] | [18] | [19] | [20]
inactive: all other assays above

Clc1ccccc1-c1nnc(-c2ccccc2Cl)nn1
not listed: [5] | [20]
inactive: all other assays above

CC1(C)C(C=C(Cl)Cl)C1C(=O)OC(C#N)c1ccc(F)c(Oc2ccccc2)c1 (stereo not drawn)
inactive: [3] | [4] | [5] | [6] | [7] | [8] | [9] | [10] | [15] | [20]
active: [1] 407 nM and 4.51 µM | [2] 450 nM and 4.51 µM | [6] 0.173 µM | [7] 1.66 µM | [8] 0.574 µM | [10] 5.28 µM | [11] 81.2 nM and 622 nM | [12] 66.4 nM and 796 nM | [13] 171 nM and 612 nM | [14] 20.3 nM and 102 nM | [15] 15 µM | [16] 117 nM and 558 nM | [20] 1.15 µM and 9.57 µM

N#CN
not listed: [5] | [17] | [18] | [19] | [20]
inactive: all other assays above

CNC(=O)/C=C(\C)OP(=O)(OC)OC
not listed: [5] | [20]
inactive: all other assays above

CCC(C)Nc1c([N+](=O)[O-])cc(C(C)(C)C)cc1[N+](=O)[O-] (stereo not drawn)
active: [10] 0.935 µM | [17] 11.1 µM | [19] 12.4 µM
not listed: [5] | [20]
inactive: all other assays above

Oc1ccc(Cl)cc1Cc1ccccc1
inactive: [3] | [4] | [5] | [7] | [8] | [9] | [11]
active: [1] 1.07 µM | [2] 1.08 µM | [6] 0.814 µM | [10] 8.33 µM | [12] 8.31 µM | [13] 5.05 µM | [14] 457 nM | [16] 5.05 µM

O=[N+]([O-])/N=C1\NCCN1Cc1ccc(Cl)nc1
not listed: [17] | [18] | [19]
inactive: all other assays above

CC(C)N(C(=O)COc1nnc(C(F)(F)F)s1)c1ccc(F)cc1
active: [1] 5.77 µM and 2.11 µM | [2] 5.77 µM | [8] 1.36 µM | [9] 31.9 µM | [10] 3.55 µM | [11] 1.32 µM | [13] 5 µM | [15] 20 µM and 10.9 µM | [16] 15 µM
inactive: [2] | [3] | [4] | [6] | [7] | [8] | [9] | [10] | [11] | [12] | [13] | [14] | [16] | [17] | [20]

O=C(O)CCCOc1ccc(Cl)cc1Cl
not listed: [5] | [17] | [18] | [19] | [20]
inactive: all other assays above

COP(=S)(OC)Oc1ccc(SC)c(C)c1
active: [1] 7.7 µM | [2] 7.7 µM | [6] 6.28 µM | [10] 33.2 µM | [15] 31.2 µM | [16] 29.1 µM
not listed: [5] | [17] | [18] | [19] | [20]
inactive: all other assays above

O=S(=O)(O)C(F)(F)C(F)(F)C(F)(F)C(F)(F)C(F)(F)C(F)(F)C(F)(F)C(F)(F)F
not listed: [17] | [18] | [19]
inactive: all other assays above

ClC1C(Cl)C(Cl)C(Cl)C(Cl)C1Cl (stereo not drawn)
active: [1] 20 µM | [2] 20 µM | [7] 20 µM | [8] 1.62 µM | [12] 1.1 µM | [14] 9690 nM | [16] 1.22 µM
not listed: [13] | [17] | [18] | [19]
inactive: all other assays above

CCCN(CCOc1c(Cl)cc(Cl)cc1Cl)C(=O)n1ccnc1
active: [1] 1.26 µM | [2] 1.24 µM | [6] 1.56 µM | [7] 29.5 µM | [8] 33.1 µM | [11] 32.6 µM
not listed: [17] | [18] | [19] | [20]
inactive: all other assays above
